According to ChEMBL document CHEMBL3988442, “University of Dundee, Small-Polar-MMV Screening Library” (2021):

Biological target: T1, Methionyl-tRNA synthetase, putative (Leishmania donovani (strain BPK282A1)) (UniProt E9BF75)
T1 sequence (whole entry): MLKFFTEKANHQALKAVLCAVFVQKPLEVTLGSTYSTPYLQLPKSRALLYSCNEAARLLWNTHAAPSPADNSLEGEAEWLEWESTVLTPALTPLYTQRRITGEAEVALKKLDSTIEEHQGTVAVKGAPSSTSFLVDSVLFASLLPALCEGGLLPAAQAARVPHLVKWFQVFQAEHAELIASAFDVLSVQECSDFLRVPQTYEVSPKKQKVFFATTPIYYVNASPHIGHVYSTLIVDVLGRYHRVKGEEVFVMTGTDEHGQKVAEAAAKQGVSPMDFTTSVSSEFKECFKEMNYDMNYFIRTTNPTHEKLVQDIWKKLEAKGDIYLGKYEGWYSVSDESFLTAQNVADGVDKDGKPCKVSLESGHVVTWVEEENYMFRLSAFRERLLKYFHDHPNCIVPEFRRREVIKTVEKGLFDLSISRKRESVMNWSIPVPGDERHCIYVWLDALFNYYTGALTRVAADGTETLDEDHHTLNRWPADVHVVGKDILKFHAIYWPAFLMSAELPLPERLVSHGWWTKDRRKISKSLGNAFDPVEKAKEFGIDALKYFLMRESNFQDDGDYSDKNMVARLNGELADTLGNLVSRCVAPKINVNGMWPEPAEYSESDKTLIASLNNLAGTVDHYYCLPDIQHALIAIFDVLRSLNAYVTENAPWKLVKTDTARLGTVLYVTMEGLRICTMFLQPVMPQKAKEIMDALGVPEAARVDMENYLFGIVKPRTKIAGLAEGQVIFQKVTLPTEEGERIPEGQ
Experiment: Leishmania donovani Methionine tRNA synthetase (LdMetRS):v7. Dose response assay
Format: functional
Parameters: conc 80 nM, time 150 minutes

SMILES: Cc1nc(NC(C)C(=O)O)c2c3c(sc2n1)CCCC3 (stereo not drawn)
- PXC50 (MAX_EFFECT 7.035175879): < 4
- PXC50 (MAX_EFFECT 8.5995086): < 4

SMILES: Cc1cnn(CC2CN(Cc3nc(C)c4ccccc4n3)CCO2)c1 (stereo not drawn)
- PXC50 (MAX_EFFECT 29.53020134): < 4
- PXC50 (MAX_EFFECT 39.58333333): < 4
- PXC50 (MAX_EFFECT 44.19410745): < 4

SMILES: OCCNc1ccnc(Nc2cccc(F)c2)n1
- PXC50 (MAX_EFFECT 29.67244701): < 4
- PXC50 (MAX_EFFECT 30.83700441): < 4
- PXC50 (MAX_EFFECT 32.02479339): < 4

SMILES: OCCCNc1ccnc(Nc2cccc(C(F)(F)F)c2)n1
- PXC50 (BOTTOM -1.471323434, HILLSLOPE 0.842843203, MAX_EFFECT 51.77570093, TOP 92.13190163): 4.16
- PXC50 (BOTTOM -3.274011796, HILLSLOPE 1.62633592, MAX_EFFECT 57.93991416, TOP 100.0): 4.09
- PXC50 (MAX_EFFECT 49.40617577): < 4

SMILES: CCc1nc(N2CCN(c3ncccn3)CC2)c2cc(C)sc2n1
- PXC50 (MAX_EFFECT 13.86666667): < 4
- PXC50 (MAX_EFFECT 15.34391534): < 4

SMILES: OCCNc1nc(Nc2ccc(F)c(F)c2)nc2ccsc12
- PXC50 (BOTTOM 1.719198718, HILLSLOPE 0.904710071, MAX_EFFECT 90.94412331, TOP 99.0565164): 5.18
- PXC50 (BOTTOM 2.94588064, HILLSLOPE 1.041078654, MAX_EFFECT 85.02202643, TOP 89.21565971): 5.26
- PXC50 (BOTTOM 5.256543605, HILLSLOPE 0.944714137, MAX_EFFECT 88.2231405, TOP 97.0813666): 5.17

SMILES: Cn1ncc2c(NCCn3cnnn3)nc(Nc3ccc(F)c(F)c3)nc21
- PXC50 (BOTTOM 0.694813003, HILLSLOPE 0.766193094, MAX_EFFECT 55.16528926, TOP 100.0): 4.46
- PXC50 (MAX_EFFECT 43.90715667): < 4
- PXC50 (MAX_EFFECT 44.05286344): < 4

SMILES: CNS(=O)(=O)CCNc1nc(NCCO)c2cnn(C)c2n1
- PXC50 (MAX_EFFECT 5.780346821): < 4
- PXC50 (MAX_EFFECT 6.392694064): < 4
- PXC50 (MAX_EFFECT 15.28301887): < 4

SMILES: CC1COc2ccccc2N1C(=O)CCc1cscn1 (stereo not drawn)
- PXC50 (MAX_EFFECT 3.401360544): < 4
- PXC50 (MAX_EFFECT 4.347826087): < 4
- PXC50 (MAX_EFFECT 6.479859895): < 4

SMILES: CCNc1nc(Nc2ccc(F)c(F)c2)nc2c1cnn2C
- PXC50 (BOTTOM 1.995747486, HILLSLOPE 0.878307732, MAX_EFFECT 82.01754386, TOP 90.74385953): 5.04
- PXC50 (BOTTOM -0.278671712, HILLSLOPE 0.874738485, MAX_EFFECT 76.33587786, TOP 84.21903162): 5.21
- PXC50 (BOTTOM -9.286701073, HILLSLOPE 0.734415983, MAX_EFFECT 80.15414258, TOP 112.1235893): 4.93

SMILES: Cc1nc(CN(C)C(=O)c2ccc(Cn3cnnn3)cc2)cs1
- PXC50 (MAX_EFFECT 1.360544218): < 4
- PXC50 (MAX_EFFECT 4.347826087): < 4
- PXC50 (MAX_EFFECT 4.72854641): < 4

SMILES: Cc1sc2nc(-c3cccs3)nc(N(C)CC(=O)NC3CC3)c2c1C
- PXC50 (MAX_EFFECT 6.361323155): < 4
- PXC50 (MAX_EFFECT 7.808564232): < 4

SMILES: CCC(C)NC(=O)c1ccc(-c2ccco2)[nH]c1=O (stereo not drawn)
- PXC50 (MAX_EFFECT 4.72854641): < 4
- PXC50 (MAX_EFFECT 5.442176871): < 4
- PXC50 (MAX_EFFECT 7.971014493): < 4

SMILES: O=C(NCC1CCCCC1)c1cc(=O)c2cc(O)ccc2o1
- PXC50 (MAX_EFFECT 0.575815739): < 4
- PXC50 (MAX_EFFECT 4.306220096): < 4

SMILES: Cn1ncc2c(NCC3CCOC3)nc(Nc3ccc(F)c(F)c3)nc21 (stereo not drawn)
- PXC50 (BOTTOM 0.0, HILLSLOPE 0.829006149, MAX_EFFECT 88.54961832, TOP 100.0): 4.89
- PXC50 (BOTTOM 5.170404417, HILLSLOPE 0.914601234, MAX_EFFECT 86.40350877, TOP 102.339634): 4.72
- PXC50 (BOTTOM -0.903989981, HILLSLOPE 0.887117975, MAX_EFFECT 86.41509434, TOP 97.82602818): 4.97

SMILES: Cn1ncc2c(N3CCC[C@H]3CO)nc(Nc3ccc(F)c(F)c3)nc21
- PXC50 (BOTTOM 3.354874327, HILLSLOPE 0.975942115, MAX_EFFECT 81.27853881, TOP 88.63537555): 5.05
- PXC50 (BOTTOM 5.651213015, HILLSLOPE 1.001049773, MAX_EFFECT 83.58490566, TOP 90.01230887): 5.05
- PXC50 (BOTTOM 9.222423555, HILLSLOPE 1.183933311, MAX_EFFECT 81.21442125, TOP 84.5225205): 5.23

SMILES: OCCNc1nc(Nc2cccc(OC(F)(F)F)c2)nc2ccsc12
- PXC50 (BOTTOM -3.252318024, HILLSLOPE 0.711277169, MAX_EFFECT 57.23140496, TOP 100.0): 4.23
- PXC50 (MAX_EFFECT 49.7098646): < 4
- PXC50 (MAX_EFFECT 49.77973568): < 4

SMILES: Cc1noc(CCNc2nc(Nc3ccc(F)c(F)c3)nc3c2cnn3C)n1
- PXC50 (BOTTOM 2.244251311, HILLSLOPE 1.0049242, MAX_EFFECT 73.69439072, TOP 84.09605428): 4.84
- PXC50 (BOTTOM 5.127321336, HILLSLOPE 1.112866852, MAX_EFFECT 63.09012876, TOP 72.94792798): 4.77
- PXC50 (BOTTOM 6.005431852, HILLSLOPE 0.908019528, MAX_EFFECT 65.55819477, TOP 83.02457631): 4.61

SMILES: OCCNc1nc(Nc2ccc(F)c(F)c2)nc2[nH]ncc12
- PXC50 (BOTTOM 3.46805435, HILLSLOPE 2.296919563, MAX_EFFECT 68.49315068, TOP 65.56498053): 5.11
- PXC50 (BOTTOM 8.366568489, HILLSLOPE 1.390922894, MAX_EFFECT 66.79316888, TOP 71.6605159): 5.22
- PXC50 (BOTTOM -5.242433447, HILLSLOPE 1.269255479, MAX_EFFECT 62.45283019, TOP 64.77487353): 5.31

SMILES: CN(CCN)c1nc(Nc2ccc(F)c(F)c2)nc2c1cnn2C
- PXC50 (BOTTOM 2.133170856, HILLSLOPE 1.093077372, MAX_EFFECT 77.62557078, TOP 100.0): 4.41
- PXC50 (BOTTOM 3.57857286, HILLSLOPE 1.096477566, MAX_EFFECT 74.90566038, TOP 102.700119): 4.36
- PXC50 (BOTTOM 5.354463627, HILLSLOPE 0.967320352, MAX_EFFECT 79.31688805, TOP 100.0): 4.54

SMILES: NS(=O)(=O)c1cc(C(=O)O)cnc1Nc1cccc(C(F)(F)F)c1
- PXC50 (MAX_EFFECT 5.660377358): < 4
- PXC50 (MAX_EFFECT 10.0877193): < 4
- PXC50 (MAX_EFFECT 16.28498728): < 4

SMILES: Nc1cc2c(nn1)CCN(C(=O)c1csc(-c3cccs3)n1)C2
- PXC50 (MAX_EFFECT 19.04761905): < 4
- PXC50 (MAX_EFFECT 19.56521739): < 4
- PXC50 (MAX_EFFECT 20.14010508): < 4

SMILES: CN(C)c1nc2c(c(N3CCc4ccccc4C3)n1)CCNC2
- PXC50 (BOTTOM 4.386431105, HILLSLOPE 1.427859325, MAX_EFFECT 80.85808581, TOP 100.0): 4.37
- PXC50 (BOTTOM 4.719660638, HILLSLOPE 1.487233723, MAX_EFFECT 73.91304348, TOP 100.0): 4.28
- PXC50 (BOTTOM 4.739489756, HILLSLOPE 1.201717489, MAX_EFFECT 56.63082437, TOP 100.0): 4.07

SMILES: Cn1ncc2c(NCCS(C)(=O)=O)nc(Nc3ccc(F)c(F)c3)nc21
- PXC50 (MAX_EFFECT 19.95249406): < 4
- PXC50 (MAX_EFFECT 30.90128755): < 4
- PXC50 (MAX_EFFECT 33.0754352): < 4
